Drawing on PubChem BioAssay (NCI), this text covers growth for 13 compounds.

The panel holds about 83,000 compounds, 20% with a hit somewhere; the sample as a whole holds those more often.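 Single-concentration screen, 48 h exposure, 96-well plates. Endpoint: percent growth. Below 10 = active.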 A number with no mark means an inactive call. The source made the active and inactive calls.

Holding throughout (assay): NCI-60 one-dose screen, 48 h (100 = growth as untreated, 0 = no growth, -100 = all killed)
Common to all, as to conditions: 10 µM unless noted

Assay [1] has as its system NCI-H23 lung.
Assay [2] deals with NCI-H226 lung.
The subject of assay [3] is NCI-H322M lung.
The test system of assay [4] is HOP-62 NSCLC.
Assay [5] deals with NCI-H460 lung.
Assay [6] deals with HOP-92 NSCLC.
The subject of assay [7] is NCI-H522 lung.
In assay [8] the test system is A549/ATCC NSCLC.
Assay [9] deals with 786-0 renal.
The test system of assay [10] is COLO 205 colon.

For `O=C(/C=C/c1cc(Cl)ccc1Cl)Nc1ncc(Cc2ccc(Cl)cc2)s1`, the growth in assay [1] was 16.7%; in assay [2], 26.1%; in assay [3] it was 33.5%; in [4] it was 1.25% (active); in assay [5], 0.165% (active); in assay [6], -10.6% (active). The growth was -33.7% (active) in assay [7], 12.3% in [8], 0.237% (active) in [9] and -45.2% (active) in assay [10].
On to `CCOC(=O)c1c(NC(=O)c2cccc(C(F)(F)F)c2)sc2c1CCC(=O)C2`, for which the growth in [1] was 16%; in assay [2], 71.8%; in [3], 95.1%; in [4], 31.8%; in assay [5], 27.9%; in assay [6] it was 29.9%. The growth in [7] is -4% (active); in assay [8], 28.9%; in [9] it was 98.4%; in assay [10], 15.8%.
Take `COC(=O)c1cccc(NC2=CC(=O)C(C)=C(C)C2=O)c1`: the growth in [1] is 63.9%; in assay [2] it was 95%; in assay [3], 104%; in [4] it was 97.4%; in [5] it was 104%; in assay [6], 123%. Also, the growth in [7] is 93.6%; in assay [8], 109%; in assay [9] it was 101%; in [10], 114%.
For `Cc1ccc2c(n1)C(=O)C(Cl)=C(Nc1cccc(C(=O)OC(C)(C)C)c1)C2=O`, the growth in [1] was 73.7%; in assay [2], 82.8%; in assay [3], 112%; in assay [4] it was 108%; in assay [5], 101%; in [6], 88.8%. Also, the growth is 60.6% in assay [7], 106% in assay [8], 99.8% in [9] and 119% in [10].
Regarding `NC1[C@H]2CN(c3cnc(C(=O)Nc4cc(F)cc5cccnc45)cn3)C[C@@H]12` (stereo not given in full), the growth in assay [1] is 84.5%; in [2] it was 85.1%; in [3], 6.79% (active); in [4] it was 82.4%; in assay [5], 92.1%; in assay [6] it was 24.8%. For the same compound, the growth in assay [7] was 46.6%; in assay [8], 92.1%; in assay [9], 75.2%; in assay [10], 18.5%.
`O=C(/C=C/c1ccccc1)c1cccc(O)c1`: the growth was 104% in assay [1]; 93.4% in [2]; 93.4% in [3]; 105% in assay [4]; 101% in [5]; 96.1% in [6]. Also, the growth in assay [7] was 95.1%; in assay [8] it was 92.7%; in [9], 94.6%; in assay [10], 110%.
In the case of `COc1ccc(-c2c3c(cn2Cc2cccc(OC)c2)-c2oncc2CCC3)cc1`, the growth in assay [1] is 105%; in assay [2], 85%; in assay [3], 103%; in assay [4], 102%; in assay [5] it was 98.9%; in [6], 74.2%. Also, the growth in [7] was 96.3%; in assay [8], 98.9%; in [9], 103%; in assay [10], 95.2%.
Regarding `CN(C)S(=O)(=O)c1ccc(-c2nc(C(Cl)Cl)nc3cc(-c4ccccc4)nn23)cc1`, the growth in [1] was 85%; in assay [2] it was 96%; in [3] it was 99%; in assay [4], 70.7%; in assay [5], 89%; in assay [6], 79%. Moreover, the growth in [7] is 89.6%; in assay [8], 82.6%; in [9] it was 90.6%; in [10], 69.5%.
As to `CCOP(=O)(OCC)OC[C@]12CCC(C)(C)CC1C1=CC[C@@H]3[C@@]4(C)CCCNC(C)(C)[C@@H]4CC[C@@]3(C)[C@]1(C)CC2` (stereo not given in full), the growth in [1] is 85.2%; in [2] it was 89%; in assay [3], 95.7%; in [4], 101%; in assay [5], 55.1%; in [6] it was 64.8%. For the same compound, the growth in [7] is 90.2%; in [8], 70.8%; in assay [9], 69.4%; in assay [10] it was 3.12% (active).
`COc1ccc(/C=N\NC(=O)c2cnn(CC(O)c3ccccc3)c2N)cc1OCc1ccc(Cl)cc1` (stereo not given): the growth in [1] is 74.7%; in [2], 90.7%; in assay [3] it was 85%; in assay [4] it was 84.1%; in assay [5] it was 44.3%; in assay [6] it was 86%. Besides, the growth was 92.7% in assay [7], 62.9% in [8], 96.2% in [9] and 72.8% in [10].
As to `O=C(CCCCCCN1CC(=O)N2[C@@H](c3cccs3)c3[nH]c4ccccc4c3C[C@H]2C1=O)NO`, the growth in assay [1] is 94.1%; in [2], 107%; in assay [3], 79.8%; in assay [4], 91.2%; in [5] it was 77.2%; in assay [6], 69%. Moreover, the growth in assay [7] is 44.7%; in assay [8], 98.9%; in assay [9], 103%; in assay [10], 93.1%.
Consider `Cc1ccc2c(n1)C(=O)C(Cl)=C(Nc1cc(C(F)(F)F)cc(C(F)(F)F)c1)C2=O`, for which the growth was 86% in assay [1]; 84.3% in [2]; 105% in assay [3]; 118% in [4]; 95.9% in assay [5]; 92.4% in assay [6]. Further, the growth in assay [7] was 37.4%; in assay [8], 101%; in assay [9], 80.3%; in assay [10] it was 92.5%.
Take `CCOC(=O)c1cccc(NC2=C(Cl)C(=O)c3nc(C)ccc3C2=O)c1`: the growth in [1] is 65.2%; in assay [2], 89.5%; in [3], 104%; in [4], 112%; in [5], 100%; in assay [6], 108%. The growth was 88.4% in assay [7], 101% in [8], 103% in assay [9] and 120% in assay [10].
